# In all, about 5,500 compounds went through this assay and about 2,000 (36%) were called active. Inconclusive results (about 18%) are left out. The list shows a part of the results. A number with no mark means an inactive call. No stated cut-off is given here; in the data, active means normalized growth mostly below about 0.91 (no sharp cut-off); inconclusive means no clear call, values can overlap the other calls; inactive means mostly above about 0.92.
# Assay: chemical genetic growth profiling, strain panel (AID 1159580);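 further: tested at 20 µM; growth read once vehicle control cultures reached saturation at 30 °C; 1 = growth at the plate median or of vehicle wells; lower values mean less growth of the strain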
# Conditions: growth OD
compound,measurement,setting,value
CC(=O)/C=C\[C@@H]1[C@@]2(C)CCCC(C)(C)C2CC[C@@]1(C)O (some centres not stated),normalized growth,"S. cerevisiae deletion strains, locus YJR075W, strain HOC1, active compounds read low",0.982
same,normalized growth,"S. cerevisiae deletion strains, locus YKL009W, strain mrt4, active compounds read low",0.97
same,normalized growth,"S. cerevisiae deletion strains, locus YKL068W, active compounds read low",0.984
same,normalized growth,"S. cerevisiae deletion strains, locus YKL085W, strain MDH1 (second series), active compounds read low",0.977
same,normalized growth,"S. cerevisiae deletion strains, locus YKL085W, strain MDH1, active compounds read low",0.977
same,normalized growth,"S. cerevisiae deletion strains, locus YKL160W, strain elf1, active compounds read low",0.963
same,normalized growth,"S. cerevisiae deletion strains, locus YKL190W, strain CNB1, active compounds read low",0.964
same,normalized growth,"S. cerevisiae deletion strains, locus YKR001C, strain vps1, active compounds read low",0.975
same,normalized growth,"S. cerevisiae deletion strains, locus YKR026C, strain gcn3, active compounds read low",0.979
same,normalized growth,"S. cerevisiae deletion strains, locus YKR091W, strain srl3, active compounds read low",0.975
same,normalized growth,"S. cerevisiae deletion strains, locus YLL001W, strain dnm1, active compounds read low",1.01
same,normalized growth,"S. cerevisiae deletion strains, locus YLL026W, active compounds read low",0.991
same,normalized growth,"S. cerevisiae deletion strains, locus YLL041C, strain sdh2, active compounds read low",0.968
same,normalized growth,"S. cerevisiae deletion strains, locus YLR027C, strain aat2, active compounds read low",0.982
same,normalized growth,"S. cerevisiae deletion strains, locus YLR039C, strain RIC1, active compounds read low",0.846
same,normalized growth,"S. cerevisiae deletion strains, locus YLR058C, strain SHM2, active compounds read low",0.958
same,normalized growth,"S. cerevisiae deletion strains, locus YLR102C, strain apc9, active compounds read low",0.973
same,normalized growth,"S. cerevisiae deletion strains, locus YLR113W, strain HOG1, active compounds read low",0.951
same,normalized growth,"S. cerevisiae deletion strains, locus YLR221C, strain rsa3, active compounds read low",1.01
same,normalized growth,"S. cerevisiae deletion strains, locus YLR258W, strain gsy2, active compounds read low",0.981
same,normalized growth,"S. cerevisiae deletion strains, locus YLR262C, strain YPT6 (second series), active compounds read low",0.939
same,normalized growth,"S. cerevisiae deletion strains, locus YLR262C, strain YPT6, active compounds read low",0.843
same,normalized growth,"S. cerevisiae deletion strains, locus YLR268W, strain sec22, active compounds read low",0.923
same,normalized growth,"S. cerevisiae deletion strains, locus YLR320W, strain mms22, active compounds read low",1.01
same,normalized growth,"S. cerevisiae deletion strains, locus YLR330W, strain CHS5, active compounds read low",0.974
same,normalized growth,"S. cerevisiae deletion strains, locus YLR342W, strain FKS1 (second series), active compounds read low",0.957
same,normalized growth,"S. cerevisiae deletion strains, locus YLR342W, strain FKS1, active compounds read low",0.968
same,normalized growth,"S. cerevisiae deletion strains, locus YLR357W, strain rsc2, active compounds read low",0.998
same,normalized growth,"S. cerevisiae deletion strains, locus YLR370C, strain arc18, active compounds read low",0.964
same,normalized growth,"S. cerevisiae deletion strains, locus YLR371W, strain rom2, active compounds read low",1
same,normalized growth,"S. cerevisiae deletion strains, locus YLR384C, strain iki3, active compounds read low",0.973
same,normalized growth,"S. cerevisiae deletion strains, locus YLR418C, strain cdc73, active compounds read low",0.838 (active)
same,normalized growth,"S. cerevisiae deletion strains, locus YML016C, strain PPZ1, active compounds read low",0.964
same,normalized growth,"S. cerevisiae deletion strains, locus YML032C, strain rad52, active compounds read low",1.02
same,normalized growth,"S. cerevisiae deletion strains, locus YML120C, strain ndi1, active compounds read low",0.971
same,normalized growth,"S. cerevisiae deletion strains, locus YML124C, strain tub3, active compounds read low",0.979
same,normalized growth,"S. cerevisiae deletion strains, locus YMR058W, strain fet3, active compounds read low",0.968
same,normalized growth,"S. cerevisiae deletion strains, locus YMR078C, strain ctf18, active compounds read low",0.975
same,normalized growth,"S. cerevisiae deletion strains, locus YMR125W, strain sto1, active compounds read low",0.958
same,normalized growth,"S. cerevisiae deletion strains, locus YMR129W, active compounds read low",0.96
same,normalized growth,"S. cerevisiae deletion strains, locus YMR205C, strain PFK2, active compounds read low",0.926
same,normalized growth,"S. cerevisiae deletion strains, locus YMR223W, strain ubp8, active compounds read low",1.01
same,normalized growth,"S. cerevisiae deletion strains, locus YMR231W, strain pep5, active compounds read low",0.972
same,normalized growth,"S. cerevisiae deletion strains, locus YMR263W, strain SAP30, active compounds read low",0.947
same,normalized growth,"S. cerevisiae deletion strains, locus YMR307W, strain GAS1, active compounds read low",1.08
same,normalized growth,"S. cerevisiae deletion strains, locus YNL067W, strain RPL9B, active compounds read low",0.957
same,normalized growth,"S. cerevisiae deletion strains, locus YNL071W, strain lat1, active compounds read low",0.961
same,normalized growth,"S. cerevisiae deletion strains, locus YNL128W, strain TEP1, active compounds read low",0.927
same,normalized growth,"S. cerevisiae deletion strains, locus YNL153C, strain GIM3, active compounds read low",0.951
same,normalized growth,"S. cerevisiae deletion strains, locus YNL183C, strain NPR1, active compounds read low",0.947
same,normalized growth,"S. cerevisiae deletion strains, locus YNL209W, strain ssb2, active compounds read low",0.986
same,normalized growth,"S. cerevisiae deletion strains, locus YNL233W, strain BNI4, active compounds read low",0.942
same,normalized growth,"S. cerevisiae deletion strains, locus YNL248C, strain rpa49, active compounds read low",0.952
same,normalized growth,"S. cerevisiae deletion strains, locus YNL250W, strain rad50, active compounds read low",0.99
same,normalized growth,"S. cerevisiae deletion strains, locus YNL271C, strain bni1, active compounds read low",0.991
same,normalized growth,"S. cerevisiae deletion strains, locus YNL298W, strain CLA4, active compounds read low",0.984
same,normalized growth,"S. cerevisiae deletion strains, locus YNL307C, strain MCK1, active compounds read low",0.948
same,normalized growth,"S. cerevisiae deletion strains, locus YNL322C, strain KRE1 (second series), active compounds read low",0.989
same,normalized growth,"S. cerevisiae deletion strains, locus YNL322C, strain KRE1, active compounds read low",0.965
same,normalized growth,"S. cerevisiae deletion strains, locus YNR049C, strain mso1, active compounds read low",0.98
same,normalized growth,"S. cerevisiae deletion strains, locus YNR052C, strain pop2, active compounds read low",0.98
same,normalized growth,"S. cerevisiae deletion strains, locus YOL006C, strain TOP1, active compounds read low",0.867
same,normalized growth,"S. cerevisiae deletion strains, locus YOL012C, strain htz1",0.968
same,normalized growth,"S. cerevisiae deletion strains, locus YOL147C, strain pex11, active compounds read low",0.987
same,normalized growth,"S. cerevisiae deletion strains, locus YOR001W, strain rrp6, active compounds read low",0.95
same,normalized growth,"S. cerevisiae deletion strains, locus YOR061W, strain CKA2, active compounds read low",0.944
same,normalized growth,"S. cerevisiae deletion strains, locus YOR069W, strain VPS5, active compounds read low",0.977
same,normalized growth,"S. cerevisiae deletion strains, locus YOR070C, strain gyp1, active compounds read low",0.968
same,normalized growth,"S. cerevisiae deletion strains, locus YOR080W, strain dia2, active compounds read low",0.978
same,normalized growth,"S. cerevisiae deletion strains, locus YOR083W, strain WHI5, active compounds read low",1.03
same,normalized growth,"S. cerevisiae deletion strains, locus YOR106W, strain vam3, active compounds read low",0.982
same,normalized growth,"S. cerevisiae deletion strains, locus YOR136W, strain idh2, active compounds read low",0.996
same,normalized growth,"S. cerevisiae deletion strains, locus YOR144C, strain elg1, active compounds read low",0.97
same,normalized growth,"S. cerevisiae deletion strains, locus YOR184W, strain ser1, active compounds read low",0.993
same,normalized growth,"S. cerevisiae deletion strains, locus YOR231W, strain MKK1, active compounds read low",0.964
same,normalized growth,"S. cerevisiae deletion strains, locus YOR265W, strain rbl2, active compounds read low",0.979
same,normalized growth,"S. cerevisiae deletion strains, locus YOR270C, strain vph1, active compounds read low",0.909
same,normalized growth,"S. cerevisiae deletion strains, locus YOR290C, strain snf2, active compounds read low",0.974
same,normalized growth,"S. cerevisiae deletion strains, locus YOR316C, strain cot1, active compounds read low",0.977
same,normalized growth,"S. cerevisiae deletion strains, locus YPL051W, strain arl3, active compounds read low",0.986
same,normalized growth,"S. cerevisiae deletion strains, locus YPL055C, strain LGE1, active compounds read low",0.866
same,normalized growth,"S. cerevisiae deletion strains, locus YPL078C, strain atp4, active compounds read low",0.97
same,normalized growth,"S. cerevisiae deletion strains, locus YPL106C, strain sse1, active compounds read low",1.02
same,normalized growth,"S. cerevisiae deletion strains, locus YPL240C, strain hsp82, active compounds read low",0.98
same,normalized growth,"S. cerevisiae deletion strains, locus YPL241C, strain CIN2, active compounds read low",0.968
same,normalized growth,"S. cerevisiae deletion strains, locus YPL256C, strain CLN2, active compounds read low",0.979
same,normalized growth,"S. cerevisiae deletion strains, locus YPR119W, strain clb2, active compounds read low",0.985
same,normalized growth,"S. cerevisiae deletion strains, locus YPR141C, strain kar3, active compounds read low",0.975
same,normalized growth,"S. cerevisiae deletion strains, locus YPR163C, strain tif3, active compounds read low",0.973
same,normalized growth,"S. cerevisiae deletion strains, locus YPR167C, strain met16, active compounds read low",0.971
same,normalized growth,"S. cerevisiae deletion strains, strain wtn01, active compounds read low",0.94
same,normalized growth,"S. cerevisiae strains, strain wild type, active compounds read low",0.967
